Mito fusion yeast = mitochondrial division inhibition or fusion activation | S. cerevisiae fusion-defective mutant growth rescue, CellTiterGlo 48 h | Potency, µM (doses to about 46.1 µM), without a hit: at the top dose growth rescue (activation), hits mostly activators | 320,000 tested, 0.23% active | AID 485298; also: % of control where 0% means no effect; nearly all actives have a fitted effect of over 45% in size
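Read-out: ATP-based luminescence (CellTiterGlo, 10 min ambient) reporting growth of fusion-defective ts yeast after 48 hours at 37C on glycerol/ethanol YPEG medium in the presence of compound.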
AT treatment = potential ataxia-telangiectasia treatments restoring KAP-1 phosphorylation; 320,000 tested, 0.19% active; AID 485349; F2112 A-T fibroblasts, KAP-1 phosphorylation AlphaLISA; neocarzinostatin DNA damage 30 min before lysis; Potency, µM (doses to about 57.5 µM), inactives show at the top dose activation, hits mostly activators; also: % of control where 0% means no effect; nearly all actives have a fitted effect of over 45% in size
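ATM-like activity read as KAP-1 phosphorylation via AlphaLISA donor/acceptor antibody pairs after lysis and 6 hr at 25C. Cells were ATM-null patient fibroblasts (F2112, hTERT), dosed 60 min, then exposed to the DSB inducer NCS for 30 min.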
SW480 rereplic = induces DNA re-replication in SW480 colon adenocarcinoma cells. AID 624297. SW480 DNA re-replication, Hoechst DNA content imaging, 48 h. Potency, µM (top dose mostly 46.1 µM), without a hit: at the highest dose re-replication activation, most hits filed as activators. 340,000 tested, 1.8% active; also: % of control where 0% means no effect; nearly all actives have a fitted effect of over 55% in size
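Hoechst fluorescence of nuclei (405 nm excitation, 500-530 nm emission) measured by plate-scanning imager after 48 hr compound exposure at 37 C; re-replication scored as increased number of nuclei with elevated intensity.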
Integrin act MD = integrin-mediated muscular dystrophy alleviation activation; alpha7betagal myoblasts, beta-gal FDG fluorescence, 48 h; Potency, µM (highest dose often 38.3 µM), without a hit: at the highest dose activation, usual class: activators; 350,000 tested, 0.064% active; AID 624291;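 also: 100% = response of the positive control SU9516; nearly all actives have a fitted effect of over 60% in size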
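alpha7betagal+/- myoblasts (passage 13, 250/well) treated 48 h at 37C with compounds at 1:260 dilution of DMSO stock. Lysed, then beta-galactosidase activity read as FDG fluorescence (ex 480/em 540) after 30 min, with pre-read for autofluorescence.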
MCF10A rerep = inducers of DNA re-replication in MCF 10A breast cells; MCF 10A DNA re-replication, Hoechst nuclear intensity, 48 h; Potency, µM (series often up to 46.1 µM), without a hit: at the top dose activity, positive = re-replication, hits mostly activators; 350,000 tested, 2.9% active; AID 624296; also: % of control where 0% means no effect; nearly all actives have a fitted effect of over 50% in size
* = called active by the depositor; u = inconclusive; x = no result given; ! = not confirmed by another sample. Compounds with a hit are over-represented: about 4.2% of the library has one in this group of screens. Calls follow the shape of the dose curve; as a rule, active = well fitted activation curve with a large enough effect; inconclusive = small, poorly fitted or top-dose-only effect; inactive = no such curve, though single readings can be large or run the other way. Potency is read from the fitted curve at half-maximal effect.

SMILES	Mito fusion yeast	AT treatment	SW480 rereplic	Integrin act MD	MCF10A rerep
COc1ccc(COC(=O)C2=C(C)NC(=O)NC2c2ccccc2F)cc1 (stereo not given)	-2%	0%	-25%	21%	-1%
C[C@H](CO)N1C[C@H](C)[C@@H](CN(C)S(=O)(=O)c2cn(C)cn2)OCc2cnnn2CCCC1=O	x	x	x	16%	x
CCOC(=O)c1ccc(NC(=O)c2cccc3c2C(=O)N(CC2CCCO2)C3)cc1 (stereo not given)	11%	22%	-4%	u	9%
CN(C)CCCN1C(=O)c2cccc3cccc(c23)C1=O	-2%	5%	u	-70%	-4%
CCCOc1cccc(-c2nnc(NC(=O)c3ccco3)s2)c1	4%	-2%	8%	-33%	8.2µM*
COc1ccccc1-c1c(C#N)c(N)nc2c1CCc1ccccc1-2	u	22µM*	21µM*	23%	u
COc1ccc(C2CC(c3cccc(Cl)c3)=NN2c2ccc(S(N)(=O)=O)cc2)cc1 (stereo not given)	x	36%	2.1µM*	-37%	1.3µM*
COc1ccccc1NC(=O)CSc1nc2ncccc2[nH]1	-1%	0%	-2%	u	5%
Cc1cc(C)n(-c2nc(NCCN(C)C)c3c4c(sc3n2)CCCC4)n1	-18%	40µM*	u	-60%	u
Cc1ccc(S(=O)(=O)Nc2ccc(N(C)C)cc2)cc1	5%	-4%	-52%	21%	-1%
N#C/C(=C\N1CCN(Cc2ccc3c(c2)OCO3)CC1)c1nc2ccccc2s1	16%	4%	u	-22%	21µM*
CC(C)(C)N(Cc1ccccc1)C(=O)CSc1ncn[nH]1	32µM*	-5%	5%	-4%	5%
CC(C)CCNC(=O)C(c1ccncc1)N(C(=O)Cn1nnc(-c2ccc(F)cc2)n1)c1ccccc1F (stereo not given)	1%	2%	2%	-21%	4%
CCCCN1C2=NC(c3ccccc3)CN2c2ccccc21 (stereo not given)	x	x	u	-57%	u
CCN(C(=O)COC(=O)CCC(=O)c1ccc(C)cc1)c1c(N)n(Cc2ccccc2)c(=O)[nH]c1=O	x	x	-7%	19%	6%
COc1ccc(OC)c(NC(=O)c2csc(Cl)c2OC)c1	10µM*	24%	u	-13%	u
O=C(CC1(O)C(=O)N(Cc2ccccc2Cl)c2ccccc21)c1ccco1 (stereo not given)	-3%	7%	18µM*	-38%	u
Cc1cccc(OCC(=O)N/N=C/C=C/c2ccco2)c1	4%	7%	-5%	3%	u
CCOC(=O)C1C(=O)NC(SC)=C(C#N)C1c1ccccc1F (stereo not given)	1%	-5%	-6%	4%	-2%
O=C(CSc1nc2ccc(Nc3nc(N4CCOCC4)nc(N4CCOCC4)n3)cc2s1)Nc1ccccc1F	-1%	5%	2.9µM*	22%	2.1µM*
O=C(Cc1ccccc1)NCC(=O)N/N=C/c1ccc([N+](=O)[O-])s1	10%	-1%	15µM*	-65%	5%
COc1ccc(NS(=O)(=O)c2cc(NC(=O)c3ccc(Cl)cc3)ccc2N2CCOCC2)cc1	x	-38%	1.5µM*	-25%	2.3µM*
Cc1nc2c(c3c1[nH]c1ccccc13)C(=O)CC(C)(C)C2	0%	3%	u	-19%	23µM*
Cc1cc(Cl)ccc1OCC(=O)Nc1cccnc1	4%	0%	-2%	u	1%
CCOC(=O)c1c(N2C(=O)C=CC2=O)sc(C)c1C	-3%	-3%	9.2µM*	-66%	2.9µM*
SMILES	Mito fusion yeast	AT treatment	SW480 rereplic	Integrin act MD	MCF10A rerep
CCN(CC(O)CON=C1c2ccccc2-c2ccccc21)S(=O)(=O)c1ccc(C)cc1 (stereo not given)	26%	3%	2%	-40%	u
COc1ccccc1CN(C)C(=O)c1cc(-c2cccs2)nc2ccccc12	4%	4%	10%	-8%	18µM*
Cc1cc(NC(=O)CSc2nnc(Cc3ccccc3)o2)no1	-2%	4%	-8%	6%	-6%
O=c1[nH]c2cc(Br)cnc2nc1/C=C(\O)c1ccc(F)cc1	3%	2%	18%	21%	7.3µM*
O=c1[nH]c2cc(Cl)c(Br)cc2o1	x	x	-2%	-11%	18%
Cc1ccc2cccc(NC(=S)NC(=O)c3ccccc3)c2n1	-6%	9%	16µM*	-6%	u
O=C(C1=C(O)C(=O)N(CCc2ccccc2)C1c1cccs1)c1ccco1 (stereo not given)	-4%	6%	-8%	-14%	-2%
N#C/C(=N\Nc1ccc(Cl)cc1)C(=O)c1ccccc1	u	5%	10%	-50%	23µM*
CN1CCN(C(=O)CCN2C(=O)/C(=C\c3ccc(Cl)cc3)SC2=S)CC1	1%	8%	13%	-17%	u
Oc1ccc(Br)cc1/C=N/Nc1nc(N2CCCCC2)nc(N2CCOCC2)n1	13%	2%	21µM*	-9%	12%
O=C(NCC1CCCO1)c1ccc(NC(=O)c2ccc(Br)cc2)cc1 (stereo not given)	x	x	-6%	-6%	-6%
O=C(NC1CCCC1)C(c1ccccc1)N(Cc1cccnc1)C(=O)Cc1cccs1 (stereo not given)	1%	3%	u	1%	-1%
NNC(=O)c1cc2ccccc2[nH]1	-5%	4%	18µM*	0%	12µM*
COc1ccccc1-c1coc2c(CN3C(C)CCCC3C)c(O)ccc2c1=O (stereo not given)	1%	0%	3%	2.2µM*	0%
CCn1c(O)c(N=NC(=O)CNC(=O)c2cccnc2)c2ccccc21	x	x	x	-8%	x
COc1ccccc1C(=O)Nc1ccc2c(c1)nc(CCNC(=O)c1ccccc1)n2C	5%	5%	13µM*	-18%	6.5µM*
COc1ccc(-c2cc3c(=O)n(CC(=O)NCCCN4CCC(Cc5ccccc5)CC4)ncn3n2)cc1	-10%	-5%	5.8µM*	-46%	-14%
C/C(=N\NC(=O)C(C)Oc1ccc([N+](=O)[O-])cc1)c1ccccn1 (stereo not given)	-7%	-2%	6.5µM*	-60%	15µM*
COc1ccc(S(=O)(=O)N2CCN(C(=O)c3ccc(COc4ccccc4)o3)CC2)cc1	x	x	x	2%	x
CCOc1ccc(NC(=O)CCC(=O)c2ccc(OC)cc2)cc1	-3%	1%	-6%	u	-3%
COc1cc2oc3ccc(C#Cc4ccccn4)cc3c(=O)c2cc1OC	x	x	u	35%	21µM*
CC(C)CCn1c(-c2nonc2N)nc2ccccc21	-1%	u	u	7%	16µM*
CC(=O)Nc1ccc(OC(=O)c2ccccc2OC(C)=O)cc1	x	x	2%	x	5%
C[C@]12CCC(=O)C[C@@H]1CC[C@@H]1[C@@H]2CC[C@]2(C)C=CC[C@@H]12	2%	x	-5%	x	30µM*!

Screening results from PubChem BioAssay.
